TDP1 cell noCPT: qHTS for Inhibitors of human tyrosyl-DNA phosphodiesterase 1 (TDP1): qHTS in cells in absence of CPT; AID 686978, 2013; Potency, µM (highest dose often 46.2 µM), for the others: at the highest dose activity change, negative = growth inhibition, actives largely listed as inhibitors; 420,000 compounds, 15% hits; DT40 Tdp1-/- hTDP1 cells, no CPT, ATP luminescence, 48 h; further: potency means the concentration at half of the fitted maximal effect; nearly all actives have a fitted effect of over 55% in size
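Compound effects on proliferation are scored in DT40 Tdp1-/-;hTDP1 cells in the absence of CPT. ATP levels (CellTiter-Glo luminescence) are recorded after a ≥48 hr, 37 °C incubation.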
IL1B secr inh: blocks inflammasome-driven IL-1 beta release; THP-1 LPS/ATP IL-1B secretion, AlphaLISA, 16 h; hits give low values; 360,000 compounds, 4.7% hits; activity change, % at 57.5 µM; in the data active means activity change below about -50%; inconclusive means mostly about -30% to -49%
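THP-1 cells pretreated 1 hr with compounds (up to 57.5 uM final), then stimulated with LPS (250 ng/mL final) plus ATP (1.25 mM final); secreted IL-1B measured by AlphaLISA after 16 hr, decreased signal indicating inhibition.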
RORg inh: blocks mouse ROR gamma transcriptional activity; Drosophila S2 Gal4-RORgamma UAS-luciferase reporter, 20 h; Potency, µM (series often up to 53.6 µM), without a hit: top-dose activity change, negative = inhibition, usual class: inhibitors; 310,000 compounds, 5.4% hits; AID 2551; further: potency means the concentration at half of the fitted maximal effect; nearly all actives have a fitted effect of over 60% in size
Target sequence (P51450 whole entry, looked up, the tested form may be a part): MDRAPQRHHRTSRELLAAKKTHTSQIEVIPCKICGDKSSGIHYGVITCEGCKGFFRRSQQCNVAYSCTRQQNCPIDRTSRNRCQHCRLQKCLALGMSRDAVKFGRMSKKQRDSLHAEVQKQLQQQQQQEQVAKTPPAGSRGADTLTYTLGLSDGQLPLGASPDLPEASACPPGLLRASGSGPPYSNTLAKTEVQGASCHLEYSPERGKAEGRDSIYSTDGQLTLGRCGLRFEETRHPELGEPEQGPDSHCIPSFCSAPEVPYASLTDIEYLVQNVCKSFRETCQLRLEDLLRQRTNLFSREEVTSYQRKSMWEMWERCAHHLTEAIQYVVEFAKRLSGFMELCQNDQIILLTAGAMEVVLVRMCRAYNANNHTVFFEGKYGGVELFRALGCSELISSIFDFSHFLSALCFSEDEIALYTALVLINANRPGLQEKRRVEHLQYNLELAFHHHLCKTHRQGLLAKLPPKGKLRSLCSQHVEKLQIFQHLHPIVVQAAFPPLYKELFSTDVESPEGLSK
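Schneider cells (Drosophila), stable Gal4 DBD–ROR gamma + UAS-luc; 1 hr cmpd preincubation; Cu2+ induction 700 uM final; 20 hr ambient; luminescence.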
Gal4-VP16 FLuc: Gal4-VP16 reporter inhibition counter-screen. AID 2546. 310,000 compounds, 3.5% hits. Potency, µM (top dose mostly 53.6 µM), for the others: top-dose activity, negative = inhibition, usual class: inhibitors. Drosophila S2 Gal4-VP16 UAS-luciferase, luminescence, 20 h;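 further: Gal4-VP16 expression switched on by copper sulfate through the metallothionein promoter; potency means the concentration at half of the fitted maximal effect; nearly all actives have a fitted effect of over 50% in size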
DT40 TDP1 CPT: DT40-hTDP1 cell growth loss with CPT; chicken DT40 Tdp1-/-;hTDP1 cells + 20 nM CPT, ATP luminescence, 48 h; Potency, µM (series often up to 46.2 µM), for the others: at the highest dose activity change, negative = growth inhibition, usual class: inhibitors; 420,000 compounds, 12% hits; further: potency means the concentration at half of the fitted maximal effect; nearly all actives have a fitted effect of over 55% in size
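Cell growth measured by CellTiter-Glo luminescence after a minimum 48 h, 37 C compound exposure with 20 nM CPT in Tdp1-knockout DT40 cells stably expressing hTDP1, seeded 400/well; qHTS titration format.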
ELG1 DNA repair: inhibitors of ELG1-dependent DNA repair in HEK293T cells. HEK293T ELG1-luciferase reporter, luminescence, 16 h; DNA damage induced by 5-fluorouridine. Potency, µM (titrated, usually from 46.1 µM), without a hit: top-dose activity change, negative = inhibition, usual class: inhibitors. 330,000 compounds, 2.3% hits; further: potency means the concentration at half of the fitted maximal effect; nearly all actives have a fitted effect of over 55% in size
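HEK293T cells expressing luciferase-tagged ELG1 (2,000/well) received 5-Fluorouridine plus compound or DMSO for 16 hr at 37 °C. Luciferase was read by ONE-Glo luminescence after 30 min at room temperature.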
The depositor's hits bear a star; u = inconclusive; x = not tested or not shown; ! = a repeat was not active. A selection: hits, their analogues and other compounds. The true share with any hit is near 21%. Unless noted, the call rests on the fitted dose curve; in most records, active means well fitted curve in the direction sought with a large enough effect; inconclusive means small, poorly fitted or top-dose-only effect, or another doubt; inactive means no such curve, though single readings can be large; an effect the other way counts as inactive or inconclusive. On the % scale 0 is the no-effect control and ±100 the full control effect.

SMILES	TDP1 cell noCPT	IL1B secr inh	RORg inh	Gal4-VP16 FLuc	DT40 TDP1 CPT	ELG1 DNA repair
COc1ccc(N2CCN(c3c(S(=O)(=O)c4ccccc4)cnc4ccc(OC)cc34)CC2)cc1	18.4µM*	-9.5	u	0.7%	23.1µM*	18.4µM*
CCN1C(=O)C(CC(=O)Nc2ccc(OC)cc2)N(CCc2ccccc2)C1=S (stereo unspecified)	-20.4%	-75.7*	20.7%	-2.5%	4.5%	u
Cc1[nH]n(-c2ccccc2)c(=O)c1C=Nc1cnc2ccccc2c1	-25.8%	7.1	-40.8%	-9.6%	u	3.1%
CCCCCn1c(=O)[nH]c2cc(C(=O)N3CCN(c4ccc(C(C)=O)cc4)CC3)ccc2c1=O	14.6µM*	-20.6	41.6%	u	14.6µM*	5.8µM*
Cc1cc(C)n(CCNC(=O)[C@H]2O[C@@H](n3cnc4c(N)ncnc43)[C@H](O)[C@@H]2O)n1	-2.3%	30.4	x	x	-14.1%	x
CCOC(=O)C1=CCN(S(=O)(=O)c2ccc(Br)cc2)C1c1ccc(C)cc1 (stereo unspecified)	25.9µM*	6.8	x	x	u	x
N#Cc1ccc(S(=O)(=O)N2CCCCC2c2cc(C(=O)NCc3ccccc3)no2)cc1 (stereo unspecified)	-49.6%	2.1	x	x	u	x
O=C(Nc1ccccc1)N1CCN(c2nc(-c3ccccc3)ns2)CC1	16.4µM*	-7.5	20.7%	-1.5%	23.1µM*	23.1µM*
O=C(NC(=S)Nc1ccc(Br)cc1)C1CCCCC1	-12.7%	0.0	5.01µM*	7.94µM*	0.0%	8.2%
Cc1ccc(-c2cc([C@H]3[C@H]4C=CC[C@@H](C)[C@@H]4C(=O)N3Cc3ccccc3)ccc2F)cc1	20.6µM*	15.3	5.1%	10.4%	u	-17.0%
COc1ccc(C2C(C#N)=C(SCC(=O)Nc3ccc(C)cc3)NC3=C2C(=O)CC(C)(C)C3)cc1 (stereo unspecified)	16.4µM*	-56.6*	10.3%	3.5%	23.1µM*	u
COC(=O)C1=CN(c2ccc(N3CCOCC3)cc2)C(N)=C(C#N)C1c1ccccc1 (stereo unspecified)	18.4µM*	-2.9	x	x	u	x
N#CC(=C=[N-])c1nc2ccccc2nc1-[n+]1cccc(NC(=O)c2ccccc2)c1	-20.2%	-24.3	5.01µM*!	u	-25.7%	9.1%
Cc1cc(C)n2nc(C(=O)OCC(=O)NC3CCS(=O)(=O)C3)nc2n1 (stereo unspecified)	9.4%	5.6	x	x	2.8%	x
O=C(NCc1ccc(Cl)c(Cl)c1)c1cc(C2CCCCN2C(=O)c2ccccn2)on1 (stereo unspecified)	18.4µM*	0.3	x	x	10.3µM*	x
CC1CC2(C)Oc3ccccc3CC2C(C)C1CNCCCN(C)C (stereo unspecified)	1.16µM*	u	u	u	4.11µM*	u
CCOc1ccc2ccccc2c1C1NC(=S)N(C)C(C)=C1C(=O)OC (stereo unspecified)	u	12.6	-3.6%	-5.7%	u	3.1%
O=C(Nc1ccc(F)cc1F)c1csc(-c2ccccc2)n1	-13.4%	0.0	16.5%	-6.6%	1.0%	u
Cc1cc(C)c(S(=O)(=O)/N=C2/C=C(SCC(=O)O)C(=O)c3ccccc32)cc1C	1.84µM*	u	-17.9%	u	1.84µM*	u
COC(=O)c1sccc1S(=O)(=O)N1CCN(c2cccc(C)c2C)CC1	23.1µM*	x	x	x	u	x
CCCCCc1cc(=O)oc2c(C(CCN3CCCC3)c3ccc(N(C)C)cc3)c(OC)cc(OC)c12 (stereo unspecified)	8.2µM*	-76.3*	u	-16.9%	14.6µM*	15.4%
COc1ccc(OCc2nc(N)nc(Nc3ccc(C)cc3)n2)cc1	u	-14.0	6.7%	9.7%	-17.1%	22.4%
Cc1ccc2c(c1)CCCO[C@]21O[C@H](CCO)C[C@H](O)[C@H]1O	21.8%	18.6	x	x	-0.3%	x
O=C(NCc1ccccc1)C(c1ccc(F)cc1)N1CCN(c2ccccc2F)CC1 (stereo unspecified)	11.6µM*	-20.7	x	x	9.2µM*	x
CNc1cncc(-c2cccc(C(=O)NCCN(C)C)c2)n1	-1.1%	24.0	x	x	0.8%	x
COc1ccc2nc(-c3ccccn3)[nH]c2c1	-9.7%	-0.1	x	x	-16.9%	u
COc1ccc(NC(=O)C2(C)CCN2C2Cc3ccccc3C2)cc1OC (stereo unspecified)	-89.4%	9.4	x	x	u	x

Screens from PubChem.
